Records with an inconclusive call do not appear. A number with no mark means an inactive call. Calls of active or inactive are those of the source. Calls come from the whole dose curve.
Experiment: Natriuretic polypeptide receptor (hNpr1) antagonism - Pilot counterscreen GloSensor control cell line (AID 1347045)
Conditions: HEK293 cGMP GloSensor cells, SNP-stimulated luminescence, 20 min; series mostly up to 38.3 µM; activity change, negative = inhibition: at the top concentration
Experimental: F. Fan, B. F. Binkowski, B. L. Butler, P. F. Stecha, M. K. Lewis, K. V. Wood, Novel genetically encoded biosensors using firefly luciferase. ACS Chem Biol 3, 346-351 (2008).
PROTOCOL TABLE (as described by Inglese J, Shamu CE and Guy RK. 2007)
SEQUENCE No. (e.g., 1, 2, 3, etc.); […] (e.g., Cells, Incubation, Reagent, etc.); VALUE and DESCRIPTION.
1. Cells. Seed 1500 HEK293 cGMP-sensor cells per well in 4uL into Greiner 1536-well white/solid bottom high base, TC plates.
2. Incubation. Incubate plated cells at 37C in 5% CO2, 95% RH overnight.
3. Reagent. Add 1uL per well GloSensor reagent from Promega (2% final concentration) or CO2 independent media vehicle control to respective columns of Greiner 1536-well plates.
4. Incubation. Incubate plated cells at room temperature for 2 h, protect from light.
5. Compounds. Library compounds and DMSO vehicle control added at 23nL per well, transferred by Pin Tool.
6. Incubation. Incubate plated cells for 30 min. at room temperature, protect from light.
7. Detector. GloSensor baseline pre-read luminescence measured using CCD-based camera (Viewlux).
8. Compound. Add 1uL of sodium nitroprusside (SNP) to 50 uM final concentration to stimulate soluble guanylyl cyclase (GC) or CO2 independent media as vehicle control.
9. Incubation. Incubate treated cells at room temperature for 20 min., protect from light.
10. Detector. GloSensor post-SNP luminescence measured using CCD-based camera (Viewlux).
NOTES (numbers refer to Sequence numbers above; values are from representative experiments)
1. HEK293 cells expressing GIP/pGS-40F were grown to 85-95% confluence (48-72 h) in T175 culture flasks (CO2 independent media supplemented with 10% FBS, 1% Pen/Strep antibiotics, and 1 ug/mL puromycin). Trypsinize and harvest cells from T175 culture flasks and filter through 40 um cell strainer. Cells counted with Invitrogen Countess (30,000,000 - 50,000,000 cells/flask).
2. Cells incubated for 24 h. at 37C in 95% RH incubator with metal lid having gas-exchange holes.
3. Prepare GloSensor Reagent (Promega): Reconstitute GloSensor luciferase substrate by adding 8.2mL Hepes buffer to 250mg substrate, mix well, protect from light and stored at -80C. Prepare a fresh 12% GloSensor solution in CO2 independent supplemented plating media (see above). Mix well and store at ambient temperature, protected from light. 1uL 12% GloSensor Luciferase Reagent added (2% final concentration) to respective columns of 9 x 1536-well Greiner plate with BioRaptr, 1uL CO2 independent plating media added to respective columns as vehicle control with BioRaptr.
4. Cells incubated for 2 h. at ambient temperature, protected from light with metal lid having gas-exchange holes.
5. 23nL of LOPAC128 library compounds (7 plates) or DMSO vehicle control transferred to 9 Greiner white/solid bottom high base, TC plates in 7 interplate 1:5 titrations (see Yasgar, A. et al. 2008) with Pintool. Two of the 9 plates are DMSO-only in compound field at beginning and end of compound library-treated plates.
6. Cells incubated for 30-50 min. at ambient temperature protected from light with metal lid having gas-exchange holes.
7. Read GloSensor + Antagonist/Compound baseline Luminescence on the ViewLux [Exposure, 30 s; Gain, High; Speed, Slow; Binning, 2X]
8. SNP solution prepared at 500 mM (in H2O) stock concentration. From this a working dilution was prepared at 300 uM in CO2 Independent media. 1uL of 300 uM SNP (50 uM final concentration) or CO2 Independent media vehicle control dispensed into respective columns of 9 x Greiner 1536-well white/solid bottom, tissue culture plates with BioRaptr.
9. Cells incubated for 20 min. at ambient temperature, protected from light with metal lid having gas-exchange holes.
10. Read final luminescence on the ViewLux. [Exposure, 30 s; Gain, High; Speed, Slow; Binning, 2X.]
[…]
% is set by controls: 0 for no effect and ±100 for the full control effect; potency is the fitted concentration of half-maximal effect.

Row | SMILES | activity change, negative = inhibition [%] | Potency
1 | O=c1cc(-c2ccccc2F)[nH]c2cc3c(cc12)OCO3 | 12.1 | –
2 | COc1cc(CC(=O)O)ccc1O | 6.55 | –
3 | C#CC(N)CCC(=O)O (stereo not given) | 4.01 | –
4 | c1ccc(C2CN3CCSC3=N2)cc1 (stereo not given) | -3.39 | –
5 | CC(C)NC[C@H](O)COc1cccc2ccccc12 | 11.3 | –
6 | CC1=C(/C=C/C(C)=C/C=C/C(C)=C\C(=O)O)C(C)(C)CCC1 | 0.801 | –
7 | CCCCCCN(CCCCCC)C(=O)Cc1c(-c2ccc(F)cc2)[nH]c2ccccc12 | -3.47 | –
8 | Cc1ccc([N+](=O)[O-])cc1S(=O)(=O)N(C)C | -0.0492 | –
9 | N=C(N)c1ccc(OCCCCCOc2ccc(C(=N)N)cc2)cc1 (tested in a mixture with another compound) | -14.6 | –
10 | O=c1cc(O)cc(/C=C/c2ccc(O)c(O)c2)o1 | -0.0549 | –
11 | O=C(O)C1=CCCNC1 | 2.32 | –
12 | C[C@@]1(C2CCCC2)Cc2cc(OCC(=O)O)c(Cl)c(Cl)c2C1=O | -2.88 | –
13 | CSC(N)=NCCC[C@H](N)C(=O)O | -3.15 | –
14 | Cc1cc(Cn2cnc3c2C[C@@H](C(=O)O)N(C(=O)C(c2ccccc2)c2ccccc2)C3)ccc1N | 6.17 | –
15 | O=C(O)c1ccccc1Nc1ccccc1 | -24.8 | –
16 | NS(=O)(=O)c1cccc2c1c([N+](=O)[O-])cc1nc(O)c(O)nc12 | 0.688 | –
17 | O=C(O)c1cc(=O)cc(C(=O)O)[nH]1 | 15.1 | –
18 | Cc1cccc(C2CN(C)CCc3c2cc(O)c(O)c3Cl)c1 (stereo not given) | -1.01 | –
19 | CN[C@H](CC(=O)O)C(=O)O | 1.76 | –
20 | N#Cc1cc([N+](=O)[O-])c2sc(C(N)=O)[n+]([O-])c2c1 | – | 14.7 µM (active)

Row | SMILES | activity change, negative = inhibition [%] | Potency
21 | Cc1ccc2c(c1)C(N1CCN(C)CC1)=Nc1cccnc1N2 | -5.53 | –
22 | CC[n+]1c(/C=C/C=C2/N(C)c3ccccc3C2(C)C)sc2ccccc21 | – | 0.233 µM (active)
23 | NCCC1CCCC(CCN)N1 (stereo not given) | 3.47 | –
24 | CC(C)C[C@H](NC(=O)C1OC1C(=O)O)C(=O)NCCCCN=C(N)N (stereo not given in full) | -1.89 | –
25 | C[N+](C)(C)CC=O | 1.78 | –
26 | O=c1[nH]ccc2c(O)cccc12 | -9.28 | –
27 | N[C@@H](Cc1ccc(F)cc1)C(=O)O | -0.249 | –
28 | CCCCC[C@H](CC(=O)NO)C(=O)N[C@H](C(=O)N1CCC[C@H]1CO)C(C)C | 5.38 | –
29 | CCC(=O)N1CCN(C(=O)c2ccccc2)CC1 | 0.846 | –
30 | NC(=O)c1ccccc1 | 0.833 | –
31 | O=C(O)c1cccnc1C(=O)O | 6.87 | –
32 | CNc1cc(NS(=O)(=O)c2ccc(N)cc2)nc(NC)n1 | -1.38 | –
33 | COC(=O)C(C)(N)Cc1ccc(O)cc1 (stereo not given) | -6.64 | –
34 | NC1CCN(O)C1=O (stereo not given) | 7.17 | –
35 | COC1(C2=NCCN2)COc2ccccc2O1 (stereo not given) | 2.75 | –
36 | CCn1c(=O)[nH]c2cc(Cl)c(Cl)cc21 | 23.5 | –
37 | O=[N+]([O-])c1cccc2c(Br)[nH]nc12 | -0.902 | –
38 | CC(/C=C/c1cccc(Oc2ccc(F)cc2)c1)N(O)C(N)=O (stereo not given) | -6.47 | –
39 | O=c1oc(Cl)c(Cl)c2ccccc12 | – | 13.1 µM (active)
40 | Cc1nc(N=Nc2cc(S(=O)(=O)O)c3cc([N+](=O)[O-])cc(S(=O)(=O)O)c3c2)c(COP(=O)(O)O)c(C=O)c1O | 1.69 | –

From PubChem BioAssay (NCATS)
